± gives the standard deviation. Over roughly 6,200 sequences, “pre-steady-state target cleavage rate” has its median near 0.29; the highest 2% begin near 2. This is one part of a sample in which the highest values are shown more often than they occur.
Test system: MIWI (PIWIL1) piRISC loaded with piRNA #1 (30 nt)
Experiment: pre-steady-state target cleavage rate (min^-1); MIWI and MILI are mouse PIWI proteins and EfPiwi is from a freshwater sponge; tags in brackets are library labels; higher = faster piRNA-guided slicing of the target
Conditions: guide: piRNA #1 5'p-UGAGGUAGUAGGUUGUAUAGUAUCCAGAGG; auxiliary factor: 500 nM mouse GTSF1
Procedure, shortened: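 The pre-steady-state cleavage rate came from a burst-and-steady-state fit to pooled data from three Cleave-'n-Seq trials, in which uncleaved targets were sequenced and normalised to depth and to weakly complementary targets. Each reaction held 0.1 nM transcribed, DNA-blocked target RNA library and 1 nM active affinity-purified piRISC carrying one synthetic guide, with or without 500 nM GTSF1 partner protein, in HEPES–potassium acetate buffer at 33 °C for 0–8 or 0–960 min. k3 was capped at 0.0001 min^-1.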

Sequence	pre-steady-state target cleavage rate
GCUCUGGAUACUAUACAACCUACUACCUACA	1.87 ± 0.13
GCUCUGGUUUCUAUACAACCUACUACCUCA	2 ± 0.12
GGAGACCAAACUAUACAUCCUACUACCUCA	0.513 ± 0.06
CAUCUGGAUACUAUACAACCUACUACCUCA	1.37 ± 0.066
CCUCUCGAUACUAUACAACCUUCUACCUCA	0.676 ± 0.035
GGAGACCUAUGAUAUGUUGCUCACUACCUCA	0.00246 ± 0.0017
GGAGUGCAUACUAUACAACGUACUACCUCA	0.714 ± 0.039
GGAGUCGGAUACUAUACAACCUACUACCUCA	1.45 ± 0.091
GGAGACCAUACUAUACAACCUACUACCUCU [g2:g23:cont:t1U]	1.7 ± 0.11
CGCUCUGGAUACUAUACAACCUACUACCUCA	2.27 ± 0.14
GGACUGGAUAUUAUACAACCUACUACCUCA	1.62 ± 0.11
GCUCAUGGAUACUAUACAACCUACUACCUCA	1.98 ± 0.1
GGAGAGGAUACUAUACAACCUACUACCUUA	1.28 ± 0.066
CCUCUGGAUACAAUACAACCUACUACCUGA	0.657 ± 0.085
GGUCCUGGAUACUAUACAACCUACUACCUCA	1.97 ± 0.099
GCUCAGGAUACUAUACAACCUACUACCUGA	0.681 ± 0.042
GCUGUGCAUACUAUACAACCUACUACCUCA	1.91 ± 0.12
GGAGAUGAUACUAUACAACCUACUACCUCA	1.86 ± 0.095
GCUUGGAUACUAUACAACCUACUACCUCA	1.87 ± 0.12
CCUCGGGAUACUAUACAACCUACUACCUCA	2.3 ± 0.16
GCACUCGAUACUAUACAACCUACUACCUCA	1.43 ± 0.059
GGUUGGAUACUAUACAACCUACUACCUCA	1.78 ± 0.1

Sequence	pre-steady-state target cleavage rate
GGUCUGCGAUACUAUACAACCUACUACCUCA	1.79 ± 0.071
GGAGUGGAUACUAUACAACCUACAACCUCA	0.314 ± 0.037
GGACUCGAUACUAUACAACCUACUACCUCA	1.69 ± 0.12
GGUCACGAUACUAUACAACCUACUACCUCA	1.89 ± 0.12
GCUCUGCAUACUAUACAACCUACUACCACA	1.98 ± 0.18
GGAGAGGAAACUAUACAACGUACUACCUCA	0.27 ± 0.037
GGAGACCUAUCUAUACAACCUACUUCCUGA	0.0338 ± 0.01
CCUCUGCAUACUAUACAACCUACAACCUCA	1.7 ± 0.12
GGAGUGGAUACUAUACAACGUACUAGCUCA	0.0857 ± 0.017
GCACUGGAUACAAUACAACCUACUACCUCA	1.8 ± 0.1
GGACUGGAUACCUAUACAACCUACUACCUCA	1.15 ± 0.095
GCUCUGGAAUACUAUACAACCUACUACCUCA	1.92 ± 0.1
GGAGAGGAUACUAUACAACCUACCACCUCA	0.849 ± 0.049
GGCCUGGAUACUAUACAACCUACUACCUCA	1.74 ± 0.098
CCUCCGGAUACUAUACAACCUACUACCUCA	2.08 ± 0.14
GCUCUGGAAACUAUACAACCUACUACCACA	1.42 ± 0.15
GCUUUGGAUACUAUACAACCUACUACCUCA	1.91 ± 0.11
GCUCUCGAUACUAUACAACCUACUACCUCA	1.86 ± 0.11
GGUGUGGAUACUAUACAACCUACUACCUGA	0.419 ± 0.069
GGAGACCUAACUUACAACCUACUACCUCA	0.00932 ± 0.008
GGAGACGAUACUAUACAACAUACUACCUCA	1.16 ± 0.077
GGUCUAGGAUACUAUACAACCUACUACCUCA	1.83 ± 0.1

Sequence	pre-steady-state target cleavage rate
CCUCUGAAUACUAUACAACCUACUACCUCA	2.09 ± 0.13
CCUCUGGAUACUAAACAACCUACUACGUCA	1.49 ± 0.087
GGAGAGAGAUACUAUACAACCUACUACCUCA	2.02 ± 0.12
GGAGACCAUACUAUACAUCCUAGUACCUCA	0.343 ± 0.029
GGAGACGAUACUAUUCAUCCUACUACCUCA	1.09 ± 0.061
GGAGACGAUACUAUACAACCUACUACCUCCA	2.06 ± 0.12
CCACUGGAUACUAUACAACCUACUACCUCA	1.8 ± 0.11
GGAGACGAUUCUAUACAACCUACUACGUCA	0.92 ± 0.069
GGAGUGAUACUAUACAACCUACUACCUCA	1.77 ± 0.11
CCUCAGGAUACUAUACAACCUACUACCUCA	1.98 ± 0.12
CCUCUGGUUACUAUACAACCUACUAGCUCA	0.705 ± 0.055
CCUCUGGAUAAUAUACAACCUACUACCUCA	2.06 ± 0.12
GCUCUGGUUACUAUACAACCUACUACCUCA	2.1 ± 0.12
GGAGUGGAGACUAUACAACCUACUACCUCA	1.65 ± 0.099
GCUCAGCAUACUAUACAACCUACUACCUCA	1.83 ± 0.11
GGAGUGGAUACUAUACAACCUACUAACCUCA	0.901 ± 0.053
GGUCUGCAUACAAUACAACCUACUACCUCA	1.45 ± 0.11
CCUCUGGUUACUAUACAACCUACUACCACA	1.79 ± 0.14
CCUCUGGAUACUAUACAUGGUACUACCUCA	0.0547 ± 0.0094
GGAGACCUUUCUAUACAACCUAGUACCUCA	0.238 ± 0.034
CCUCUGGAUACUAUACAACCUACUUCCACA	0.337 ± 0.05
GCUGCUGGAUACUAUACAACCUACUACCUCA	2.01 ± 0.14

Sequence	pre-steady-state target cleavage rate
GCUACUGGAUACUAUACAACCUACUACCUCA	2.14 ± 0.13
GGAGACCUAACUAUACAACAUACUACCUCA	0.303 ± 0.036
GGACUGGAUACUAUACAACUUACUACCUCA	0.518 ± 0.023
GGUCUGGUUACUUUACAACCUACUACCUCA	1.69 ± 0.13
GCUCUGGAUACUAUACAACCUACGACCUCA	1.22 ± 0.083
CCUCUGGAUACUAUACAACCUACUACCUCG [g2:g30:cont:t1G]	1.32 ± 0.094
CCACUGGUUACUAUACAACCUACUACCUCA	2.28 ± 0.14
GGAGAGGUUACUAAACAACCUACUACCUCA	1.21 ± 0.08
GCUCAGGAAACUAUACAACCUACUACCUCA	1.78 ± 0.1
CCUCUCGAUACUAUACAACCUACUACCACA	2.21 ± 0.12
GCUCUGGGAUACUAUACAACCUACUACCUCA	1.89 ± 0.096
GCUCUGGAUACUAUACAACCUAUCUACCUCA	0.356 ± 0.028
CCUGUGGAUACUAUACAACCUACAACCUCA	0.383 ± 0.043
GGAGUGGAUUCUAUACAACCUACUACGUCA	0.522 ± 0.048
GGACUGCUUACUAUACAACCUACUACCUCA	1.54 ± 0.14
GGAGUCCAUACUAUACAACCUACUACCUCA	1.63 ± 0.091
GGUCCGGAUACUAUACAACCUACUACCUCA	1.76 ± 0.11
CCUCUGGAUACUAUUCAACCUACUACCACA	2.19 ± 0.18
CCUCUGGAUACUAUACAACCUACUACCUCC [g2:g30:cont:t1C]	2.18 ± 0.14
GCUCUGGAUACUAUACAACCUACAUGCUCA	0.589 ± 0.072
GGAGACCUUACUAUACAACCUACUACCCCA	0.956 ± 0.086
GCUCUGAGAUACUAUACAACCUACUACCUCA	2.07 ± 0.12

Sequence	pre-steady-state target cleavage rate
GGUCUAGAUACUAUACAACCUACUACCUCA	1.81 ± 0.11
CCUCUCGAUACUUUACAACCUACUACCUCA	2.13 ± 0.14
CCUCUGGUUACAAUACAACCUACUACCUCA	2.15 ± 0.13
CCUCAGGAAACUAUACAACCUACUACCUCA	2.04 ± 0.1
GGUCUGGAUACUUAUCAACCUACUACCUCA	0.863 ± 0.11
GGAGACCUAUCUUUACAACCUACUACCACA	0.129 ± 0.03
GGUCUGAGAUACUAUACAACCUACUACCUCA	1.89 ± 0.11
GGAGUGCAUACUAUACUACCUACUACCUCA	1.13 ± 0.092
GGAGACCUUAGUAUACAACCUACAACCUCA	0.0975 ± 0.018
GGAGUGGAUACUACACAACCUACUACCUCA	1.71 ± 0.097
GGAGUGGUUACUAUACAACGUACUACCUCA	0.386 ± 0.027
GGAGACGAUACAAUACAACCUACUACCUCA	1.29 ± 0.097
GGACUUGGAUACUAUACAACCUACUACCUCA	1.78 ± 0.11
CCUCUGGAUAGUAUACAACCUACUUCCUCA	0.21 ± 0.034
CCUCUGGAUACUAUUACAACCUACUACCUCA	1.82 ± 0.12
CCUCUGGAUAGAAUACAACCUACUACCUCA	1.24 ± 0.066
GGAGACCUAACUAUAGAACCUACUACCUGA	0.188 ± 0.066
GGAGACCUAUCUAUACAACCUACUACACUCA	0.634 ± 0.061
GGACUGGAUACUAUACAACGUACUACCUGA	0.377 ± 0.047
GCUCACCAUACUAUACAACCUACUACCUCA	1.87 ± 0.13
GGUCUGCAUUCUAUACAACCUACUACCUCA	1.51 ± 0.11
